Results reported in publication PMC7862700, “An all-to-all approach to the identification of sequence-specific readers for epigenetic DNA modifications on cytosine”.

What was measured:
Assay in all cases: DAPPL (digital affinity profiling via proximity ligation, sequencing); 10 mM Tris-HCl pH 7.5, 50 mM NaCl, 1 mM DTT, 4% glycerol, room temperature, 30 min; GST-TFs on glutathione beads, 16-mer random dsDNA library, 0.1% formaldehyde crosslink after washing; high values mean tight binding
FLI1 = target: T1, FLI1 (Homo sapiens, UniProt Q01543 1-452); conditions: protein: recombinant; tags: N-terminal GST; dsDNA, one strand shown
T1 sequence: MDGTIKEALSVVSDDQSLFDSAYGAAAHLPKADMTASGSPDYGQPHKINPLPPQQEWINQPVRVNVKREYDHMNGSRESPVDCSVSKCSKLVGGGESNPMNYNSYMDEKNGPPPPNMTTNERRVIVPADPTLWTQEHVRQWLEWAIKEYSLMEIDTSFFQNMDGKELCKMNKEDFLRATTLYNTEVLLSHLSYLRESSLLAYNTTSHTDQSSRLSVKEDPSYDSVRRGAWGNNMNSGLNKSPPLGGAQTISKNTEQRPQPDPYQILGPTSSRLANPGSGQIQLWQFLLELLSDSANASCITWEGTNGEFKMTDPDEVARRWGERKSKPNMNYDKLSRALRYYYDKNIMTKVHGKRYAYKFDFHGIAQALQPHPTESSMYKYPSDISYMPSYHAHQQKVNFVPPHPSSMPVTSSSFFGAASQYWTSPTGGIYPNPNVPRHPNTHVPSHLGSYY
Method in brief: (§1)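 Human transcription factors carrying a GST fusion were produced in yeast, bound to glutathione beads, tagged with DNA barcodes and pooled together with a tag-only sample. Each pool was held with 200 nmole of a random double-stranded 16-mer DNA library in Tris/NaCl/DTT/glycerol buffer for 30 min at room temperature, then washed, crosslinked in 0.1% formaldehyde, proximity-ligated with BsaI/T4 ligase (1 h, 37 °C), PCR-amplified and sequenced on an Illumina NextSeq500. Binding signal is the read frequency of each hexamer for a given factor divided by its frequency in the tag-only sample.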

ELK1 = target: T2, ELK1 (Homo sapiens, UniProt P19419 1-428); conditions: protein: recombinant; tags: N-terminal GST; dsDNA, one strand shown
T2 sequence: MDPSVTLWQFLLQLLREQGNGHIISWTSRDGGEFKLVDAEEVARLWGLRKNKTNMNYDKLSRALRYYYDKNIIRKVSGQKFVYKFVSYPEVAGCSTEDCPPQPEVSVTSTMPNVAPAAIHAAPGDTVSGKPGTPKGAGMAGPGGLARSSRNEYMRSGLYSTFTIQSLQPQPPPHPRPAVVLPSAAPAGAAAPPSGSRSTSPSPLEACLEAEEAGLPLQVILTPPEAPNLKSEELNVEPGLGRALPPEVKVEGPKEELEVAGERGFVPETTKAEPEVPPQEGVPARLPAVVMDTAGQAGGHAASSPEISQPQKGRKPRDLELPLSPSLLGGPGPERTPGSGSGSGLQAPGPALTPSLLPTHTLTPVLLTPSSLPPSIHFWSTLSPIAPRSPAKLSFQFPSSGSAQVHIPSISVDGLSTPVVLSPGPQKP
Method in brief: as §1

GABPA = target: T3, GABPA (Homo sapiens, UniProt Q06546 1-454); conditions: protein: recombinant; tags: N-terminal GST; dsDNA, one strand shown
T3 sequence: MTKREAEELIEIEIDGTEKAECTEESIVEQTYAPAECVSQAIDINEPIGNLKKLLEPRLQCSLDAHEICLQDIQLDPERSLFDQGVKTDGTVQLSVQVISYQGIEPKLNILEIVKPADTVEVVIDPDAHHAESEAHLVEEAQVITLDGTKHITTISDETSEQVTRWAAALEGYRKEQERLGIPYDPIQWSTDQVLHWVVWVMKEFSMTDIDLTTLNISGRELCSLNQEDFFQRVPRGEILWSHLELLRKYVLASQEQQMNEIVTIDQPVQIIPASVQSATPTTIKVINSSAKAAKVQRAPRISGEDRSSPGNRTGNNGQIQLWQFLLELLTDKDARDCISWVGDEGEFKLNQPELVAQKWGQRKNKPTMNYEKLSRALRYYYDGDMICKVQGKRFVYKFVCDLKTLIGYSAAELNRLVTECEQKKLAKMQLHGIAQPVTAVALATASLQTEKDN
Method in brief: as §1

ERG = target: T4, ERG (Homo sapiens, UniProt P11308 1-479); conditions: protein: recombinant; tags: N-terminal GST; dsDNA, one strand shown
T4 sequence: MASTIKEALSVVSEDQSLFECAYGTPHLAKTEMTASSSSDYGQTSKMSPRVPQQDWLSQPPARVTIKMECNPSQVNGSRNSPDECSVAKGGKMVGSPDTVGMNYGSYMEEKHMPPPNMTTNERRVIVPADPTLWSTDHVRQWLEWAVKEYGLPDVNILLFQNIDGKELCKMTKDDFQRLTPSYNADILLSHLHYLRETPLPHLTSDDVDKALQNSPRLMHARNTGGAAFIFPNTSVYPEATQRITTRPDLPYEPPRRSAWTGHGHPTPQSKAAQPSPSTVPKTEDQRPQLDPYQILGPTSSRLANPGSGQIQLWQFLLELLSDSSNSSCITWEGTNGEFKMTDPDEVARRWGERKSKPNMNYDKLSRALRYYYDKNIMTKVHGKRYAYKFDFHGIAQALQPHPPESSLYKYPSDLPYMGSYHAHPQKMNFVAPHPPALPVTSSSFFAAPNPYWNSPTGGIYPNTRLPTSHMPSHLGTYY
Method in brief: as §1

ELF1 = ELF1 (Homo sapiens, UniProt P32519 1-619); conditions: protein: recombinant; tags: N-terminal GST; dsDNA, one strand shown
Chain of ELF1 (P32519 whole entry): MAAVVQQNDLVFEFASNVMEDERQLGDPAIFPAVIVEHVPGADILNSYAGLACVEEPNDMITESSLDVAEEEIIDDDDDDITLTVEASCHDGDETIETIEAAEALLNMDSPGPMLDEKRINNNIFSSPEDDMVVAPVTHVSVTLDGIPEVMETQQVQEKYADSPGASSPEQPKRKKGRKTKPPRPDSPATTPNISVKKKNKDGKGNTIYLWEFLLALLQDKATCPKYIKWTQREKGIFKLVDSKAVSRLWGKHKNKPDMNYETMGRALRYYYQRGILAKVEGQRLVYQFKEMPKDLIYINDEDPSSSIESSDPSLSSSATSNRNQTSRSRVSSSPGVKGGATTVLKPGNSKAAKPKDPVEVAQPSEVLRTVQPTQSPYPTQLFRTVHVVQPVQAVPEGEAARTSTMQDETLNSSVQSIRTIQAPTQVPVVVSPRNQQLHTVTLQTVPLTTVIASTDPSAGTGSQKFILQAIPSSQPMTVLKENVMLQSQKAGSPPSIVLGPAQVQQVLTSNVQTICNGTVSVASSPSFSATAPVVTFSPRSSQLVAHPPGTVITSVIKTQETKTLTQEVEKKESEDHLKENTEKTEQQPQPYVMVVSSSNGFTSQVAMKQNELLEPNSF
Method in brief: as §1

EHF = target: T5, EHF (Homo sapiens, UniProt Q9NZC4 1-300); conditions: protein: recombinant; tags: N-terminal GST; dsDNA, one strand shown
T5 sequence: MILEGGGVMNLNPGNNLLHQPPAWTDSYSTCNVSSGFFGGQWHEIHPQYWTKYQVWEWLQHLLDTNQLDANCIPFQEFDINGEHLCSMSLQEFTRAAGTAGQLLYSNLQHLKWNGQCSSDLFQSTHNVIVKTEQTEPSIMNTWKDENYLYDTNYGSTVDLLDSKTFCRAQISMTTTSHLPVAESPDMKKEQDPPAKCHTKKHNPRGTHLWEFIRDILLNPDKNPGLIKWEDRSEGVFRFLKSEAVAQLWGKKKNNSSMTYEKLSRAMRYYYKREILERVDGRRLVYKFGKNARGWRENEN
Method in brief: as §1

SPI1 = SPI1 (Homo sapiens, UniProt P17947 1-270); conditions: protein: recombinant; tags: N-terminal GST; dsDNA, one strand shown
Method in brief: as §1

SPIB = SPIB (Homo sapiens, UniProt Q01892 1-262); conditions: protein: recombinant; tags: N-terminal GST; dsDNA, one strand shown
Chain of SPIB (Q01892 whole entry): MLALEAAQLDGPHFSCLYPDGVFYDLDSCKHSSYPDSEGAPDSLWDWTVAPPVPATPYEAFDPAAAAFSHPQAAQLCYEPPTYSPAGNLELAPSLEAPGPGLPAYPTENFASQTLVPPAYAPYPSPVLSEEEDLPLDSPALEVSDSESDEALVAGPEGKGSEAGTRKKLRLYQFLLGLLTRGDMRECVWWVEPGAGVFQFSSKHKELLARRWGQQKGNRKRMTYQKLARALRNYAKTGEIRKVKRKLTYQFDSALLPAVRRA
Method in brief: as §1

ELK3 = target: T6, ELK3 (Homo sapiens, UniProt P41970 1-407); conditions: protein: recombinant; tags: N-terminal GST; dsDNA, one strand shown
T6 sequence: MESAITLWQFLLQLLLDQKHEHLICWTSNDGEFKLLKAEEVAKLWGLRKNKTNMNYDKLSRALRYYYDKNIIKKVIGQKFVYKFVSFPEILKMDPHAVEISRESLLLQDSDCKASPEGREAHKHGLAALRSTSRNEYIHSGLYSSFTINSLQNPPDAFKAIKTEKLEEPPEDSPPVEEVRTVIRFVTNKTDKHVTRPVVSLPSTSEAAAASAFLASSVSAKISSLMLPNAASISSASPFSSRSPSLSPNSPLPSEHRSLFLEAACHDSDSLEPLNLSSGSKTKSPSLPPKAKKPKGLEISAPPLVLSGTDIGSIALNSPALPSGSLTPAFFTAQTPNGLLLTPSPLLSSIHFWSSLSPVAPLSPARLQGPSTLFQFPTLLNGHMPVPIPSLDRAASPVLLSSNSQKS
Method in brief: as §1

FEV = target: T7, FEV (Homo sapiens, UniProt Q99581 1-238); conditions: protein: recombinant; tags: N-terminal GST; dsDNA, one strand shown
T7 sequence: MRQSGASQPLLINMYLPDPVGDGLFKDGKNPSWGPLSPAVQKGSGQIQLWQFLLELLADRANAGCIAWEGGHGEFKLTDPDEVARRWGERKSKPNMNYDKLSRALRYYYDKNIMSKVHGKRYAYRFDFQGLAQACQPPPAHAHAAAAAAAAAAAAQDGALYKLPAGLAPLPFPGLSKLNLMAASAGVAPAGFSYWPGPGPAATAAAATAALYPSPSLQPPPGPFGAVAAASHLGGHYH
Method in brief: as §1

ETV5 = ETV5 (Homo sapiens, UniProt P41161 1-510); conditions: protein: recombinant; tags: N-terminal GST; dsDNA, one strand shown
Chain of ETV5 (P41161 whole entry): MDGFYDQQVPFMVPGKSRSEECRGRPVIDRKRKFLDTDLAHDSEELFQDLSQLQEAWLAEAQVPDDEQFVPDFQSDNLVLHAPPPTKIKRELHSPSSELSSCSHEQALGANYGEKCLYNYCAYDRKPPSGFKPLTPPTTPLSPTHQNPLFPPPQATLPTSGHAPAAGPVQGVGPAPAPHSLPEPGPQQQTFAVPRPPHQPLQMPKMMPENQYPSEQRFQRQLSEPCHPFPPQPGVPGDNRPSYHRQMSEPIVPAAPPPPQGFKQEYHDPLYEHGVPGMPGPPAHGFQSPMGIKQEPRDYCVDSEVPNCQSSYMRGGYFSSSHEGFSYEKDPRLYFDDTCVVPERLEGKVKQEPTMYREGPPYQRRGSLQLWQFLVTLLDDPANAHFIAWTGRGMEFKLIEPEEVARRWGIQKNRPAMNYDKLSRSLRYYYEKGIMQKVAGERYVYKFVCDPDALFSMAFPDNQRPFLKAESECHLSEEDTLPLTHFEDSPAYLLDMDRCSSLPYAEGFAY
Method in brief: as §1

HSF1 = HSF1 (Homo sapiens, UniProt Q00613 1-529); conditions: protein: recombinant; tags: N-terminal GST; chain copies: 3; dsDNA, one strand shown
Chain of HSF1 (Q00613 whole entry): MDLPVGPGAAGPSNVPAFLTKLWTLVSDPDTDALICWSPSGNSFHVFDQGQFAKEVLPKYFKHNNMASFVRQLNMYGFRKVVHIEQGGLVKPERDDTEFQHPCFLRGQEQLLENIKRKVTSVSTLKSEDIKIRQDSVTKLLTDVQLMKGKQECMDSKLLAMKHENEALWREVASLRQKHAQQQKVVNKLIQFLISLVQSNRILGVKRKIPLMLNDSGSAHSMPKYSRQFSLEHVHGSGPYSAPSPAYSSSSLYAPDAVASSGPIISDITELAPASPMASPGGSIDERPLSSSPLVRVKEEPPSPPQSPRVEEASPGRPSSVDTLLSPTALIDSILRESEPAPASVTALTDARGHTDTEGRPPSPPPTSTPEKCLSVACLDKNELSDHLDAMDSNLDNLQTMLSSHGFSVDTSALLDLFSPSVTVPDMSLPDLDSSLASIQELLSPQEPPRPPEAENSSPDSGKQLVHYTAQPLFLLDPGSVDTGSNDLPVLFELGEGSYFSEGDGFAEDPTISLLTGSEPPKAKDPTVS
Method in brief: as §1

SPIC = target: T8, SPIC (Homo sapiens, UniProt Q8N5J4 1-248); conditions: protein: recombinant; tags: N-terminal GST; dsDNA, one strand shown
T8 sequence: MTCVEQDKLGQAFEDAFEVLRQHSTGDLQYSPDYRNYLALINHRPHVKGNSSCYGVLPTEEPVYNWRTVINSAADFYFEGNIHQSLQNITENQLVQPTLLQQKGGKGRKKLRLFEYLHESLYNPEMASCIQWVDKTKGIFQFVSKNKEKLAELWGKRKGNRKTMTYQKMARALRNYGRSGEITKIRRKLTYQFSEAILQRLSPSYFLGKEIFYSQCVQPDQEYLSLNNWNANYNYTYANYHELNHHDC
Method in brief: as §1

ELF4 = ELF4 (Homo sapiens, UniProt Q99607 1-663); conditions: protein: recombinant; tags: N-terminal GST; dsDNA, one strand shown
Chain of ELF4 (Q99607 whole entry): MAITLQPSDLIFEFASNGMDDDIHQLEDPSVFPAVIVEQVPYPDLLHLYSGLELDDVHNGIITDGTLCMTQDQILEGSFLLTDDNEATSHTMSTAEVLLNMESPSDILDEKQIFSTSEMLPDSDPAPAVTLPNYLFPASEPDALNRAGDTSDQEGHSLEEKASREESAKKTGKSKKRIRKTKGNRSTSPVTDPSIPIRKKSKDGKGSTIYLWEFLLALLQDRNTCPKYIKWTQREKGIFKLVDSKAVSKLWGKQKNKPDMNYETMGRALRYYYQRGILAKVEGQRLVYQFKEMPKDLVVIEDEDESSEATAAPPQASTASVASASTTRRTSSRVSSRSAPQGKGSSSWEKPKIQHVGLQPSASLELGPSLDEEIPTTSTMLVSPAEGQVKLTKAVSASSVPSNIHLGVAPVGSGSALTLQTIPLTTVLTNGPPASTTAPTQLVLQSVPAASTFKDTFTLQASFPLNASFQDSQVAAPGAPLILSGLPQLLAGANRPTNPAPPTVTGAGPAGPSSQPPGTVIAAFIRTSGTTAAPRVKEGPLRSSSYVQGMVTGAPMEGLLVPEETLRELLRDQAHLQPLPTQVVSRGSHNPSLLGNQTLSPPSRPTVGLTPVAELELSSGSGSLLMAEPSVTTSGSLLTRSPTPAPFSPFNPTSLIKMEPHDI
Method in brief: as §1

ELK4 = target: T9, ELK4 (Homo sapiens, UniProt P28324-2 1-405); conditions: protein: recombinant; tags: N-terminal GST; dsDNA, one strand shown
T9 sequence: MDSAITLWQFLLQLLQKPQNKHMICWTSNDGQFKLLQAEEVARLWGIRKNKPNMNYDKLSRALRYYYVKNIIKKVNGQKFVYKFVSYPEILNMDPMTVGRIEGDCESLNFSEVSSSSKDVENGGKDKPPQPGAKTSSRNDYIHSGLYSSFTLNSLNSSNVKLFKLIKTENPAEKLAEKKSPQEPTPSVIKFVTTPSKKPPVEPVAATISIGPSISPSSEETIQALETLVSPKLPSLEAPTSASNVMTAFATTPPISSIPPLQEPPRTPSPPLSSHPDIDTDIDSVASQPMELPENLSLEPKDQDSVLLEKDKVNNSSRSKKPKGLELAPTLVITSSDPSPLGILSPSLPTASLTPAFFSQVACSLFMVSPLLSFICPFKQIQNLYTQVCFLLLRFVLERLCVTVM
Method in brief: as §1

ETV2 = target: T10, ETV2 (Homo sapiens, UniProt O00321 1-342); conditions: protein: recombinant; tags: N-terminal GST; dsDNA, one strand shown
T10 sequence: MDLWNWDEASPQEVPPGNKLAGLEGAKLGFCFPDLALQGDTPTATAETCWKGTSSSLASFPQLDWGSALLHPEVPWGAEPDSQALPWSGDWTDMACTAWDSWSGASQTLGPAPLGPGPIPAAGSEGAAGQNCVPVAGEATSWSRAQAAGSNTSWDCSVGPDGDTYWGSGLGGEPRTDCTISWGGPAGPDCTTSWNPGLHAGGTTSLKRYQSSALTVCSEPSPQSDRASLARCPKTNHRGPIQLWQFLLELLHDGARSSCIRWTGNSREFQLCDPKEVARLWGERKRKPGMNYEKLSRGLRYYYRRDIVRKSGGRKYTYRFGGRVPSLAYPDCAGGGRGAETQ
Method in brief: as §1

ELF3 = target: T11, ELF3 (Homo sapiens, UniProt P78545 1-371); conditions: protein: recombinant; tags: N-terminal GST; dsDNA, one strand shown
T11 sequence: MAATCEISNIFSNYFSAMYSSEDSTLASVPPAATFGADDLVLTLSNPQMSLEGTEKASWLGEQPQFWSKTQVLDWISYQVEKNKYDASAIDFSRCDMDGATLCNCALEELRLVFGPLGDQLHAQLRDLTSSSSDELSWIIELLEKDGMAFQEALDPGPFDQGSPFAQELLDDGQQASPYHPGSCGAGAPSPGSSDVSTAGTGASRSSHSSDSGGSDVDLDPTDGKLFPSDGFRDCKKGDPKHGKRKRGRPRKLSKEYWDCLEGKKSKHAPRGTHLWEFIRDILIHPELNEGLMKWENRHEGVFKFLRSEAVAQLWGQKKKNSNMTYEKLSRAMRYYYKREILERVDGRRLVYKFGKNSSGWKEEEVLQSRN
Method in brief: as §1

ETV1 = ETV1 (Homo sapiens, UniProt P50549 1-477); conditions: protein: recombinant; tags: N-terminal GST; dsDNA, one strand shown
Chain of ETV1 (P50549 whole entry): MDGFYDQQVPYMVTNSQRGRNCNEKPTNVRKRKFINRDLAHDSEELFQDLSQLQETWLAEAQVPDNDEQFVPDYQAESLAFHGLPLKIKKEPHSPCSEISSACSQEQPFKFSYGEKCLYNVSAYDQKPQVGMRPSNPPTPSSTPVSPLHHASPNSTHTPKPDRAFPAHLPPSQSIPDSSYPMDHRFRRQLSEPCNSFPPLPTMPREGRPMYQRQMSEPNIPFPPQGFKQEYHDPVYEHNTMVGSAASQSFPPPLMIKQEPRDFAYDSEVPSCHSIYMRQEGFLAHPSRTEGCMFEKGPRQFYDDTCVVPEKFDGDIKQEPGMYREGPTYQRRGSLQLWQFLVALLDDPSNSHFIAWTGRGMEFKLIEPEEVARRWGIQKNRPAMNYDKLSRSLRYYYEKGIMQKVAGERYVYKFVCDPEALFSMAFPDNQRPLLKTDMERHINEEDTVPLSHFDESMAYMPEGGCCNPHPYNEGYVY
Method in brief: as §1

CAGGAA
binding signal (FLI1): 1.63 fold enrichment (6-mer frequency, TF over GST control) | binding signal (ELK1): 1.57 fold enrichment (6-mer frequency, TF over GST control) | binding signal (GABPA): 1.5 fold enrichment (6-mer frequency, TF over GST control) | binding signal (ERG): 1.83 fold enrichment (6-mer frequency, TF over GST control) | binding signal (ELF1): 1.48 fold enrichment (6-mer frequency, TF over GST control) | binding signal (EHF): 1.79 fold enrichment (6-mer frequency, TF over GST control) | binding signal (SPI1): 1.96 fold enrichment (6-mer frequency, TF over GST control) | binding signal (SPIB): 1.69 fold enrichment (6-mer frequency, TF over GST control) | binding signal (ELK3): 1.57 fold enrichment (6-mer frequency, TF over GST control) | binding signal (FEV): 1.51 fold enrichment (6-mer frequency, TF over GST control) | binding signal (ETV5): 1.79 fold enrichment (6-mer frequency, TF over GST control) | binding signal (HSF1): 1.04 fold enrichment (6-mer frequency, TF over GST control) | binding signal (SPIC): 1.65 fold enrichment (6-mer frequency, TF over GST control) | binding signal (ELF4): 1.52 fold enrichment (6-mer frequency, TF over GST control) | binding signal (ELK4): 1.37 fold enrichment (6-mer frequency, TF over GST control) | binding signal (ETV2): 1.6 fold enrichment (6-mer frequency, TF over GST control) | binding signal (ELF3): 1.86 fold enrichment (6-mer frequency, TF over GST control) | binding signal (ETV1): 1.74 fold enrichment (6-mer frequency, TF over GST control)
